HCMV antiviral: human cytomegalovirus inhibition; HFF cells, HCMV-luciferase reporter, 72 h; stronger effect = lower value; AID 1259415; 4.5% of 410,000 active; activity change, negative = inhibition, % at 57.5 µM; in the data active means activity change below about -60%; inconclusive means no clear call, values can overlap the other calls; inactive means above about -39%
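Two compound doses tested in HFFs infected with HCMV-luciferase, MOI 1 PFU/cell, 72 h at 37C. Lysate luminescence read with OneGlo; data normalized against buffer-only and 10uM Salinomycin inhibitor controls.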
VACV Venus inh: inhibitors of vaccinia virus (Venus reporter). Potency, µM (doses to about 36.5 µM), most hits filed as inhibitors. Vaccinia virus Venus reporter expression, fluorescence. 0.46% of 330,000 active; calls by dose curve; tested in A549 cells; further: nearly all actives have a fitted effect of over 30% in size
HCV inhibitor: HCV inhibition | Huh7.5.1 HCVcc-Cre infection, luciferase reporter, 44 h | Potency, µM (titrated, usually from 41.8 µM), usual class: inhibitors | AID 651820 | 3.4% of 340,000 active; active means well fitted inhibition curve with a large enough effect; inconclusive means small, poorly fitted or top-dose-only effect, or another doubt; inactive means no such curve, though single readings can be large or run the other way
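1,000 cells/well; 4 h culture; + compound; + HCVcc-Cre (~0.5 moi); 44 h; luciferase substrate, RT 15 min; read 15 sec.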
Vaccinia mCherry: inhibitors of vaccinia virus infection (mCherry reporter signal). Potency, µM (highest dose often 36.5 µM), usual class: inhibitors. Vaccinia virus mCherry reporter infection, fluorescence. 0.63% of 310,000 active; calls by dose curve; tested in A549 cells; further: nearly all actives have a fitted effect of over 35% in size
LASV entry inh: inhibitors of Lassa virus binding or cell entry; 1.2% of 300,000 active; Lassa virus pseudotype entry inhibition, cell reporter; Potency, µM (series often up to 37.9 µM), hits mostly inhibitors; calls by dose curve; tested in HEK293 cells; further: nearly all actives have a fitted effect of over 50% in size
MARV entry inh: blocks Marburg virus binding to or entry into cells; Marburg virus pseudotyped entry inhibition, cell reporter; Potency, µM (series often up to 37.8 µM), hits mostly inhibitors; 1.8% of 300,000 active; AID 540276; calls by dose curve; tested in HEK293 cells
A number is an active result; n = inactive; u = inconclusive; x = no result given; + = active, no number; ! = a repeat was not active. A selection: hits, their analogues and other compounds. The true share with any hit is near 7.8%.

SMILES	HCMV antiviral	VACV Venus inh	HCV inhibitor	Vaccinia mCherry	LASV entry inh	MARV entry inh
CN(C)CCNCc1ccc(OC2CCCC2)cc1	n	n	x	n	n	u
CCOc1ccc2c(ccc(/C=C/c3cc(C)c4cccnc4c3O)[n+]2C)c1	x	u	u	u	u	16µM
CC(C)(C)C(=O)N1CCN(c2ncnc3scc(-c4ccccc4)c23)CC1	-69.8	n	u	n	u	u
Cc1cc2c(C(C)C)c(O)c(O)c(C=O)c2c(O)c1-c1c(C)cc2c(C(C)C)c(O)c(O)c(C=O)c2c1O	x	4µM	u	4.5µM	7.1µM	10µM
O=C(c1cccc(Cl)c1)c1nn(-c2ccccc2)c(=O)cc1C(F)(F)F	-71.6	n	n	x	n	n
Cn1c(CN2CCOCC2)nc2cc(NC(=O)COc3ccc([N+](=O)[O-])cc3)ccc21	-71	n	n	n	n	u
COC(=O)C1=C(c2ccc(Cl)c(C(F)(F)F)c2)C[C@@H]2CC[C@H]1N2C(=O)N1CCCC1	n	n	32µM	n	x	x
Fc1ccc(C(NCCc2ccc(Cl)cc2)c2nnc(-c3ccccc3)o2)c(Cl)c1 (centres undefined)	n	n	x	n	n	n
Cc1ccc2nc(-c3ccc(NC(=O)COC(=O)c4ccco4)cc3)sc2c1	n	n	n	u	2.2µM	1.3µM
CCN1CCS/C1=C/C=C/C1=[N+](CC)CCS1	x	u	x	n	u	2.5µM
CCOc1ccc(CNC(=O)c2ccc(Sc3ccc(Cl)cc3)c(NC(C)=O)c2)cc1	n	u	n	u	u	u
CCOc1ccccc1OCC(=O)Nc1nnc(COC)s1	-102	x	n	x	n	n
COc1cc(N2CCN(C(C)C)CC2)ccc1Nc1nc(Nc2ccc(F)cc2C(N)=O)c2cc[nH]c2n1	x	x	x	x	25µM	x
c1ccc2nc(-c3ccc(N4CCOCC4)cc3)ccc2c1	n	x	u	x	3.7µM	2.3µM
CC1CCc2c(sc(NC(=O)CCCOc3ccc(C(C)(C)C)cc3)c2C(N)=O)C1 (centres undefined)	n	n	x	n	n	x
O=C(CSc1nc(Nc2ccc(F)cc2)c2ccccc2n1)c1ccc(F)cc1	n	n	x	n	n	x
NCC(c1ccccc1)c1c[nH]c2ccccc12 (centres undefined)	n	n	u	n	n	u
Cc1cc2nc(C3CCN(Cc4nnnn4Cc4ccccc4)CC3)[nH]c2cc1C	n	u	u	n	n	u
COc1ccc(-c2nc3cc(NC(=O)Cc4ccc(OC)c(OC)c4)ccc3o2)cc1	-76	x	7.1µM	x	n	u
COc1ccc(CCNC(=O)c2ccc(Cl)c(S(=O)(=O)N(C)c3ccccc3)c2)cc1	-68	u	3.5µM	n	u	u
CC1(C)C[C@H]2C3=CCC4[C@@]5(C)CC[C@H](O)[C@@](C)(CO)C5CC[C@@]4(C)[C@]3(C)C[C@@H](O)[C@@]2(CO)[C@@H](O)[C@@H]1O (some centres undefined)	-73	n	n	n	x	x
Cc1cc(C)c2c(n1)SCCN2C(=O)Nc1ccc(C(=O)Nc2ccc(C(C)C)cc2)cc1	n	n	x	n	u	x
O=C(CSc1nc2ccccc2[nH]1)Nc1c(F)c(F)c(F)c(F)c1F	n	x	n	x	x	x
Cc1occc1C(=O)N/N=C/c1ccc(-c2ccccc2)cc1	n	n	n	n	7.9µM	u
CCn1c(-c2cccnc2)nc2cc(NC(=O)COC)cc(C(=O)N3CCc4ccccc4C3)c21	x	n	x	n	x	x
SMILES	HCMV antiviral	VACV Venus inh	HCV inhibitor	Vaccinia mCherry	LASV entry inh	MARV entry inh
COc1ccccc1CNS(=O)(=O)c1ccc(S(=O)(=O)NC2CC2)cc1	u	n	n	n	n	n
CN(CC(=O)NC1CCCc2ccccc21)S(=O)(=O)c1cccs1 (centres undefined)	-74	n	n	n	n	u
COc1cc(C)c(NC(=O)c2cc(C3CC3)nc3c2cnn3C(C)C)cc1OC	n	x	5µM	x	x	x
Cc1ccc(Cl)cc1NC(=O)NCc1cccn1Cc1ccc(F)cc1	n	u	x	u	u	n
COc1ccccc1N1CCN(c2nc(CNC(=O)C3CC34CCCC4)nc3ccccc23)CC1 (centres undefined)	x	n	x	n	x	x
CCN(CC(=O)Nc1c(F)cccc1F)C(=O)c1cc(-c2cccs2)nn1-c1ccccc1	n	n	14µM	n	n	n
Cc1ccc(C(=O)Nc2ccc(F)cc2)cc1NC1=NC2CS(=O)(=O)CC2S1 (centres undefined)	-101.3	n	n	n	x	x
COc1ccccc1OCc1ccc(C(=O)N2N=C(C(F)F)CC2(O)C(F)F)o1 (centres undefined)	n	n	n	n	n	n
COc1cc(Nc2nc(SCC(=O)c3ccc(Br)cc3)nc3ccccc23)cc(OC)c1	-62	u	x	u	n	x
C=CCNc1oc(-c2cccc(Cl)c2)nc1C#N	n	x	x	x	x	x
CCOc1ccc2nc(N3CCCC(C(=O)Nc4ccc(Br)c(C)c4)C3)sc2c1 (centres undefined)	n	n	x	n	x	n
Cc1cccc(OCC(=O)OCC(=O)N2CCCc3ccccc32)c1C	n	x	n	x	x	x
Oc1ccc(/C=N/Nc2nc(-c3cccnc3)nc3ccccc23)c(O)c1	n	n	11µM	u	x	x
O=C(c1ccc(COc2ccc(Cl)cc2)o1)N1N=C(C(F)F)CC1(O)C(F)F (centres undefined)	-70	u	u	n	n	n
Cc1ccc(C2=Nc3ccccc3N(CC(=O)Nc3cccc(F)c3)C(=O)C2)cc1C	n	n	x	u	u	x
Cc1ccc(CC(=O)Nc2nccs2)cc1	-67	x	n	x	x	x
CCC1CCC2(CC1)NNC(=S)NN2	-62.1	n	n	n	n	n
COc1ccc2c(Sc3ccccc3)c(C(=O)NCc3cccc(OC)c3OC)[nH]c2c1	n	n	x	n	u	u
C[n+]1ccccc1/C=C/c1cc(Br)ccc1O	n	x	u	x	x	x
COc1ccc2c(c1)c1nnc(SC(C)C)nc1n2C	x	n	x	n	x	x
O=C1C=C2C(=CCOC2O)O1 (centres undefined)	x	11µM	x	11µM	x	x
c1cncc(-c2nc(NCc3ccc4c(c3)OCO4)c3ccccc3n2)c1	n	x	11.2µM	x	x	x
O=C(NCCCCc1ccccc1)c1cccc(NC(=O)C2CCCC2)c1	n	n	8.9µM	n	n	x
O=C(Nc1ccccn1)c1ccc(Cl)c(S(=O)(=O)N2CCCC2)c1	n	n	n	n	n	n
Cc1cnc(-n2ncc(C(=O)NC(C)(C)CO)c2-c2cccs2)nc1-c1ccc(F)cc1	x	n	x	n	x	x

From PubChem
